# Results reported in PubChem BioAssay.
# Several values for one entry are separate records, joined by “and”; a condition that tells them apart may be missing. Identical values can stand only once. Inconclusive results are not listed. For part of these data: Measured potencies and affinities stand elsewhere. Activity calls are given as the source filed them. Unless noted, no stated cut-off is given here; in the data, active means parasite load remaining mostly below about 12% (no sharp cut-off); inactive means mostly above about 10%.
# Tests used:
# [1] = polyglutamine-triggered caspase-3 activation inhibitors, cell-based (AID 1583); details: polyglutamine-induced caspase-3 activation, cell assay; stronger effect = higher value;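 tested at 10 µM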
# [2] = inhibitors of polyQ aggregate elongation, biochemical, solid-phase synthetic aggregates, QA3 (AID 1585; call rule not given here); details: biotin-polyQ incorporation; EC50: measured here: elongation inhibition potency; inhibition: at 100 µM, stronger effect = higher value
# [3] = suppressors of polyQ aggregation in yeast, 75Q-TubU reporter (AID 1593); details: Yeast 75Q polyglutamine aggregation reporter
# [4] = rescue of polyQ-huntingtin neuronal dysfunction in worms, whole organism, C. elegans mechanosensory neurons, N-terminal huntingtin (AID 1599); details: touch response, stronger effect = higher value
# [5] = inhibitors of mitochondrial cytochrome c release, biochemical, purified mitochondria (AID 1603); details: stronger effect = lower value;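 further: mouse liver mitochondria challenged with calcium chloride; signal normalized to the plate average as 100%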
# [6] = inhibitors of polyQ protein aggregation (AID 1604); details: polyglutamine-induced protein aggregation inhibition assay; stronger effect = higher value; tested at 2.5 µM
# [7] = enhancers of glutamate uptake in motor neurons, MN-1 cell line (AID 1612); details: MN-1 motor neuron cells, stronger effect = higher value;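 further: tested at 1 µM final; 0% = mean of DMSO vehicle wells on each plate; positive means more glutamate uptake than control and negative means less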
# [8] = suppressors of polyglutamine aggregation in yeast, 75Q-TubH (AID 1616); details: S. cerevisiae 75Q-TubH polyglutamine aggregation suppression; stronger effect = higher value
# [9] = liver-stage malaria parasite growth inhibition, primary screen, cell-based, HepG2, luciferase luminescence, HepG2 viability (AID 624349);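 further: 100% = mean of DMSO negative control wells on the same plate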; details: P. berghei liver stage in HepG2, luciferase luminescence, concentration not given here; parasite load remaining: stronger effect = lower value; viability: measured here: HepG2 viability without parasites
# [10] = differential killing of epithelial or mesenchymal cells, primary screen, imaging, PC-3E GFP, TEM4-18 mCherry, co-culture (AID 1345086;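 active means compounds killing one labelled cell type while sparing the other, by normalised counts and ratio limits, not self-fluorescent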;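 on all read-outs here: cells exposed to compound for 72 h before imaging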;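 on red/green cell ratio (normalised): normalised mesenchymal count divided by normalised epithelial count so high means epithelial killing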); details: imaging cell counts, at 1 µM; for red/green cell ratio (normalised): actives lie on both sides, counts scaled to control wells, 1 = unselective
# [11] = sensitizers of A549 cells to miR-34 induction, primary screen, imaging, A549 dox-inducible miR-34, nuclei and caspase counts (AID 1347080;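 active means compounds whose cell count with miR-34 switched on is under 0.7 times the count with it off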); details: A549 miR-34 inducible, Hoechst nuclei count, 48 h
# [12] = viability rescue of complex I mutant cybrids, primary screen, cell-based, galactose medium, ATP luminescence (AID 1645843;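 active means z-score of at least 1.8 in each of two replicates, scored against plate mean and spread of sample wells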;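 further: positive z means more ATP and so rescue of galactose-driven cybrid death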); details: complex I mutant cybrid cells, 72 h, stronger effect = higher value
# [13] = biological target: NAD(+) hydrolase SARM1 (Homo sapiens) (UniProt Q6SZW1); test: SARM1 TIR NADase inhibitors, cell lysate, NAD-Glo luminescence (AID 1508614;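 active means compound whose remaining NAD level is above about 45 nM, limit read from the data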); details: SAM-TIR HEK293T lysate NADase, at 1 µM, stronger effect = higher value
# Sequence of NAD(+) hydrolase SARM1 (Homo sapiens) (Q6SZW1 whole entry, looked up, the tested form may be a part): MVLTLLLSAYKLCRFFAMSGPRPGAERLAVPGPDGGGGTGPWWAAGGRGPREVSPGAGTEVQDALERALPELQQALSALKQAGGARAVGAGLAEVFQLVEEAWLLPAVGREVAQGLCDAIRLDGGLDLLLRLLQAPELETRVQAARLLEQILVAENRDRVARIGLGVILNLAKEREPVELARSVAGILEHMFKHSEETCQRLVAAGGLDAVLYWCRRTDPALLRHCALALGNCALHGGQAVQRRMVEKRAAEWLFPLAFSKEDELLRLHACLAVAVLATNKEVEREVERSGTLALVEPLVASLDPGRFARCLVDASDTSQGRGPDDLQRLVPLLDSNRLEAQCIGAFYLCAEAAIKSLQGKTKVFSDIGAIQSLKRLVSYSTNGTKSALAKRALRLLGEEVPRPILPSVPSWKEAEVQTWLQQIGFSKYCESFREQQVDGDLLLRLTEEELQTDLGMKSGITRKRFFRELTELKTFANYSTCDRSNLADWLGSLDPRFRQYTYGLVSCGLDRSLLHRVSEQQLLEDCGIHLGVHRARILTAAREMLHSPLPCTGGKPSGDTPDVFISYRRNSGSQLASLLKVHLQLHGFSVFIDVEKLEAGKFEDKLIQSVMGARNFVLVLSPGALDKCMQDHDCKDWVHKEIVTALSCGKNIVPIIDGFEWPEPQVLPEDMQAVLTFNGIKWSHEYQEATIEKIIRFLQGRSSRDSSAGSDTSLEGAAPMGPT
# [14] = biological target: Mitogen-activated protein kinase 7 (Homo sapiens) (UniProt Q13164); test: ERK5 transactivation activators in reporter cells, primary screen, cell-based, HTS (AID 1508626;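 active means luciferase signal above three times the same-plate solvent-only control wells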;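 further: luciferase driven by Gal4-ERK5 fusion binding five Gal4 sites before minimal TATA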); details: HeLa Gal4-ERK5 transactivation, 18 h, at 5 µM, stronger effect = higher value
# Sequence of Mitogen-activated protein kinase 7 (Homo sapiens) (Q13164 whole entry, looked up, the tested form may be a part): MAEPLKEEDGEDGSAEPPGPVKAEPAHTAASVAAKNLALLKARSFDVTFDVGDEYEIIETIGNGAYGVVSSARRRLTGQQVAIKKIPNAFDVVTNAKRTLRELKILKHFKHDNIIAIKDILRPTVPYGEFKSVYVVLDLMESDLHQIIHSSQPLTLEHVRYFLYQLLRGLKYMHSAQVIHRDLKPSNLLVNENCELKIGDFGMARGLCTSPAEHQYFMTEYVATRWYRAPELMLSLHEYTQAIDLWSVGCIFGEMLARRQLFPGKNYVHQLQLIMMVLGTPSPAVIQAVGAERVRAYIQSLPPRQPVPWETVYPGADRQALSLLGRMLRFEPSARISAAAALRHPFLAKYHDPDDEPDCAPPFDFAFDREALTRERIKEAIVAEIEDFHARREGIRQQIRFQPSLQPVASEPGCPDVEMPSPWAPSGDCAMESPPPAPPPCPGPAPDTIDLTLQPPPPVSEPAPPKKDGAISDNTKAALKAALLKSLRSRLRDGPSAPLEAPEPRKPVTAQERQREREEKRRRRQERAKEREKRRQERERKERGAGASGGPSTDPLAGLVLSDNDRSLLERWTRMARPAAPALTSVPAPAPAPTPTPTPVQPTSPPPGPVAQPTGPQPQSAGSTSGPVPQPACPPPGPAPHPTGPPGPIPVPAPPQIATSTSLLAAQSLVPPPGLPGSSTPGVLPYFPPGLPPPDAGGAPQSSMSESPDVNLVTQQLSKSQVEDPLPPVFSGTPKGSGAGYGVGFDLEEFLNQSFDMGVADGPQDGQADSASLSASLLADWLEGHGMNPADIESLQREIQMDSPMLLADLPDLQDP
# [15] = protection against mutant huntingtin cytotoxicity, PC12 cells, LDH release (AID 1610); details: PC12 mutant huntingtin toxicity, final LDH at 4 uM, stronger effect = lower value
# [16] = reducers of polyQ inclusions in PC12 cells, cell-based, NGF-treated PC12, GFPQ80 (AID 1614); details: PC12 NGF-treated GFP-polyQ80 inclusion reduction;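 further: lower means fewer inclusions and 0 means no inclusions at all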
# [17] = test system: Hepatitis C virus NS3 helicase; test: HCV NS3 helicase inhibitors, primary screen, biochemical, fluorescence polarization, LOPAC1280 library (AID 687035; in the data active means inhibition above about 37%); details: Purified HCV NS3 helicase, Cy5-dT15 ssDNA binding fluorescence polarization; stronger effect = higher value; concentration not given here
# [18] = Cy5 fluorescence quenching or enhancement artefacts, artefact control for HCV NS3 helicase inhibitor project, biochemical, LOPAC1280 (AID 687037; call rule not given here); details: Cy5-DNA-NS3h complex fluorescence interference counterscreen
# [19] = measured here: epithelial PC-3E GFP cell survival
# [20] = measured here: mesenchymal TEM4-18 mCherry cell survival
# [21] = stronger effect = lower value, cell number ratio, induced over uninduced
# [22] = measured here: relative caspase fold change +Dox/-Dox
# [23] = measured here: total cells with miR-34 induction, stronger effect = lower value
# [24] = measured here: total cells without miR-34 induction
compound,measurement,setting,value
C#C[C@]1(O)CCC2C3CCc4cc(O)ccc4C3CC[C@@]21C (some centres undefined),inhibition,[1],15.5%
same,EC50,[2],129 µM
same,inhibition,[2],58.5% (active)
same,score,[3],0.67
same,rescue above control,[4],-11.3
same,cytochrome c release ratio,[5],1.15
same,inhibition of aggregation,[6],38.1%
same,glutamate uptake change,[7],-12.7%
same,aggregation suppression score,[8],0.484
same,parasite load remaining,[9],88.3% (inactive) and 66.4% (inactive)
same,viability,[9],76.2% and 99.2%
same,red/green cell ratio (normalised),[10],0.98 (inactive)
same,normalised cell number,[10]; [19],1.1
same,normalised cell number,[10]; [20],1.07
same,fold change,[11]; [21],1.12 (inactive) and 1.01 (inactive)
same,fold change,[11]; [22],1.15 and 1.03
same,cell count,[11]; [23],5370 and 6100
same,cell count,[11]; [24],4780 and 6050
same,z-score,[12],-0.545 (inactive)
CCOC(=O)Nc1nc2ccccc2[nH]1,parasite load remaining,[9],62.9% (inactive)
same,viability,[9],103%
same,red/green cell ratio (normalised),[10],1.08 (inactive)
same,normalised cell number,[10]; [19],0.9
same,normalised cell number,[10]; [20],0.97
same,fold change,[11]; [21],0.84 (inactive)
same,fold change,[11]; [22],2.72
same,cell count,[11]; [23],8540
same,cell count,[11]; [24],10200
same,remaining NAD,[13],10 nM (inactive)
same,luciferase signal,[14],88 AU (inactive)
C=CCCCCCCCCC(=O)[O-].C=CCCCCCCCCC(=O)[O-].[Zn+2],parasite load remaining,[9],88.8% (inactive)
same,viability,[9],94.5%
same,red/green cell ratio (normalised),[10],1.08 (inactive)
same,normalised cell number,[10]; [19],0.98
same,normalised cell number,[10]; [20],1.05
same,fold change,[11]; [21],0.86 (inactive)
same,fold change,[11]; [22],4.55
same,cell count,[11]; [23],11700
same,cell count,[11]; [24],13600
same,remaining NAD,[13],10 nM (inactive)
same,luciferase signal,[14],48 AU (inactive)
CC(=O)Oc1c(C)cccc1C(=O)O,red/green cell ratio (normalised),[10],0.87 (inactive)
same,normalised cell number,[10]; [19],1.16
same,normalised cell number,[10]; [20],1
same,fold change,[11]; [21],0.895 (inactive)
same,fold change,[11]; [22],0.783
same,cell count,[11]; [23],8780
same,cell count,[11]; [24],9810
same,remaining NAD,[13],10 nM (inactive)
same,luciferase signal,[14],56 AU (inactive)
CO/N=C(/C(=O)N[C@@H]1C(=O)N2C(C(=O)O)=C(COC(C)=O)CS[C@H]12)c1csc(N)n1,inhibition,[1],6.49%
same,score,[3],1.38
same,rescue above control,[4],2.83
same,cytochrome c release ratio,[5],1.43
same,inhibition of aggregation,[6],86.2%
same,normalised LDH release,[15],0.958
same,glutamate uptake change,[7],-17.6%
same,inclusion score,[16],2
same,aggregation suppression score,[8],1.39
same,parasite load remaining,[9],84.7% (inactive) and 61.2% (inactive)
same,viability,[9],73.5% and 100%
same,inhibition,[17],6% (inactive)
same,fluorescence ratio (interference),[18],1 (inactive)
same,red/green cell ratio (normalised),[10],1.18 (inactive)
same,normalised cell number,[10]; [19],1.15
same,normalised cell number,[10]; [20],1.35
same,fold change,[11]; [21],0.913 (inactive)
same,fold change,[11]; [22],1.26
same,cell count,[11]; [23],11200
same,cell count,[11]; [24],12300
CC(COc1ccccc1)NC(C)[C@H](O)c1ccc(O)cc1 (some centres undefined),inhibition,[1],-10.5%
same,score,[3],1.07
same,rescue above control,[4],-0.43
same,cytochrome c release ratio,[5],0.93
same,inhibition of aggregation,[6],67.5%
same,glutamate uptake change,[7],5.98%
same,inclusion score,[16],2
same,aggregation suppression score,[8],0.981
same,parasite load remaining,[9],58.3% (inactive)
same,viability,[9],72.5% and 101%
same,red/green cell ratio (normalised),[10],1.11 (inactive)
same,normalised cell number,[10]; [19],1.16
same,normalised cell number,[10]; [20],1.29
same,fold change,[11]; [21],0.796 (inactive)
same,fold change,[11]; [22],1.19
same,cell count,[11]; [23],10800
same,cell count,[11]; [24],13600
C[C@@H]1CC2C3CCC4=CC(=O)C=C[C@]4(C)[C@@]3(F)[C@@H](O)C[C@]2(C)[C@@]1(O)C(=O)COP(=O)(O)O (some centres undefined),inhibition,[1],-13.7%
same,score,[3],2.71
same,rescue above control,[4],-9.5
same,cytochrome c release ratio,[5],0.74
same,inhibition of aggregation,[6],70.1%
same,glutamate uptake change,[7],6.45%
same,inclusion score,[16],2.5
same,aggregation suppression score,[8],1.87
same,parasite load remaining,[9],113% (inactive) and 77.9% (inactive)
same,viability,[9],75.1% and 87%
same,red/green cell ratio (normalised),[10],1.5 (inactive)
same,normalised cell number,[10]; [19],1.11
same,normalised cell number,[10]; [20],1.67
same,fold change,[11]; [21],0.847 (inactive)
same,fold change,[11]; [22],1.88
same,cell count,[11]; [23],7240
same,cell count,[11]; [24],8540
CC1(C)O[C@@H]2CC3C4CCC5=CC(=O)C=C[C@]5(C)[C@@]4(F)[C@@H](O)C[C@]3(C)[C@]2(C(=O)CO)O1 (some centres undefined),inhibition,[1],7.99%
same,score,[3],0.99
same,rescue above control,[4],-3.95
same,cytochrome c release ratio,[5],1.15
same,inhibition of aggregation,[6],85.2%
same,glutamate uptake change,[7],20.7%
same,inclusion score,[16],2
same,aggregation suppression score,[8],1.19
same,parasite load remaining,[9],187% (inactive) and 62.4% (inactive)
same,viability,[9],64.4% and 84.9%
same,red/green cell ratio (normalised),[10],1.43 (inactive)
same,normalised cell number,[10]; [19],0.86
same,normalised cell number,[10]; [20],1.23
same,fold change,[11]; [21],0.787 (inactive)
same,fold change,[11]; [22],3.14
same,cell count,[11]; [23],6650
same,cell count,[11]; [24],8440
CC(=O)OCC(=O)[C@@]12OC3(CCCC3)O[C@@H]1CC1C3CCC4=CC(=O)C=C[C@]4(C)[C@@]3(F)[C@@H](O)C[C@@]12C (some centres undefined),inhibition,[1],11.1%
same,score,[3],0.65
same,rescue above control,[4],-4.49
same,cytochrome c release ratio,[5],0.91
same,inhibition of aggregation,[6],31.4%
same,glutamate uptake change,[7],27.2%
same,inclusion score,[16],2
same,aggregation suppression score,[8],0.855
same,parasite load remaining,[9],189% (inactive) and 59% (inactive)
same,viability,[9],84% and 96.4%
same,red/green cell ratio (normalised),[10],1.04 (inactive)
same,normalised cell number,[10]; [19],1.4
same,normalised cell number,[10]; [20],1.46
same,fold change,[11]; [21],0.917 (inactive)
same,fold change,[11]; [22],2.86
same,cell count,[11]; [23],7510
same,cell count,[11]; [24],8190
C[C@]12C=CC(=O)C=C1CCC1C3C[C@@H](O)[C@](O)(C(=O)CO)[C@@]3(C)C[C@H](O)[C@@]12F (some centres undefined),inhibition,[1],-13.4%
same,score,[3],1.07
same,rescue above control,[4],-12.1
same,cytochrome c release ratio,[5],1.15
same,inhibition of aggregation,[6],48.1%
same,glutamate uptake change,[7],-1.32%
same,inclusion score,[16],2
same,aggregation suppression score,[8],1.12
same,parasite load remaining,[9],233% (inactive) and 58.4% (inactive)
same,viability,[9],72.6% and 84.9%
same,red/green cell ratio (normalised),[10],1.46 (inactive)
same,normalised cell number,[10]; [19],0.85
same,normalised cell number,[10]; [20],1.24
same,fold change,[11]; [21],0.829 (inactive)
same,fold change,[11]; [22],2.83
same,cell count,[11]; [23],6430
same,cell count,[11]; [24],7760
CCOC(=O)OC(C)OC(=O)C1N2C(=O)C(NC(=O)[C@H](N)c3ccccc3)C2SC1(C)C (some centres undefined),inhibition,[1],5.61%
same,score,[3],1.5
same,rescue above control,[4],-4.3
same,cytochrome c release ratio,[5],0.96
same,inhibition of aggregation,[6],70.4%
same,glutamate uptake change,[7],-13.3%
same,inclusion score,[16],2
same,aggregation suppression score,[8],1.07
same,parasite load remaining,[9],43.5% (inactive)
same,viability,[9],104%
same,red/green cell ratio (normalised),[10],1.19 (inactive)
same,normalised cell number,[10]; [19],1.07
same,normalised cell number,[10]; [20],1.27
same,fold change,[11]; [21],0.906 (inactive)
same,fold change,[11]; [22],2.54
same,cell count,[11]; [23],11600
same,cell count,[11]; [24],12800
CO[C@@]1(NC(=O)CSCC#N)C(=O)N2C(C(=O)O)=C(CSc3nnnn3C)CSC21 (some centres undefined),inhibition,[1],20.8%
same,score,[3],1.29
same,rescue above control,[4],-0.81
same,cytochrome c release ratio,[5],0.56
same,inhibition of aggregation,[6],33.3%
same,glutamate uptake change,[7],-5.52%
same,inclusion score,[16],2
same,aggregation suppression score,[8],1.5
same,parasite load remaining,[9],99.4% (inactive) and 54.5% (inactive)
same,viability,[9],73% and 111%
same,red/green cell ratio (normalised),[10],0.89 (inactive)
same,normalised cell number,[10]; [19],1.07
same,normalised cell number,[10]; [20],0.95
same,fold change,[11]; [21],0.923 (inactive)
same,fold change,[11]; [22],3.61
same,cell count,[11]; [23],12200
same,cell count,[11]; [24],13200
